The values that follow come from PubChem BioAssay (NCATS).

Assay [1] deals with Calcium and integrin-binding protein 1 (Homo sapiens) (UniProt Q99828). The assay is described as follows: Primary qHTS for Identification of Calcium Integrin Binding Protein 1 (CIB1) Competitor (AID 1508620).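 Also: GST tagged CIB1 binding a fluorescein labelled alphaIIb integrin peptide tracer; top concentration of the series differs between compounds; % is scaled to controls: 0 for no effect and ±100 for the full control effect.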 A digest of the protocol:
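Fluorescence polarization competition: GST-tagged CIB1 (1 uM final) preincubated with compound 15 min at room temperature, then FITC-labelled alphaIIb peptide (100 nM final) added. After 15 min at room temperature, polarization read at Ex 480/Em 540.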

Assay [2] is described as follows: Primary qHTS for inhibitors of nuclear receptor binding SET domain protein 2 (NSD2) in an isogenic RCH-ACV NSD2 p.E1099K mutant (9B) (AID 1645876). Also: nearly all actives have a fitted effect of over 70% in size. Also: potency is read from the fitted curve at half-maximal effect.
For assay [3], the target named is N-terminal Xaa-Pro-Lys N-methyltransferase 1 (Homo sapiens) (UniProt Q9BV86). The assay is described as follows: Confirmatory qHTS for Inhibitors of N-terminal methyltransferase 1 (NTMT1): MTaseGlo Assay (AID 1645874). Also: nearly all actives have a fitted effect of over 65% in size. Also: potency is read from the fitted curve at half-maximal effect.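 As to activity change, negative = inhibition: luminescence from SAH made as NTMT1 methylates SPKRIA peptide using SAM; series mostly up to about 100 µM; 0% = DMSO control and -100% = no-enzyme control.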 In a few lines:
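SPKRIA peptide at 1 uM was methylated by 125 nM NTMT1 using 100 uM SAM over 30 min at room temperature, following a 15 min compound preincubation. Product SAH was detected luminescently.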

The target of assay [4] is Cytochrome P450 2C9 (Homo sapiens) (UniProt P11712). Nature of the assay: Cytochrome P450 family 2 subfamily C member 9 (CYP2C9) small molecule antagonists: luciferase biochemical (cell-free) qHTS assay (AID 1645842; active = well fitted curve in the direction sought with a large enough effect in the repeat runs; an effect the other way counts as inactive or inconclusive; also: nearly all actives have a fitted effect of over 55% in size; also: potency is read from the fitted curve at half-maximal effect; as to activity change, negative = inhibition: series mostly up to about 57 µM; % is scaled to controls: 0 for no effect and ±100 for the full control effect). A digest of the protocol:
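P450-Glo CYP2C9 system: proluciferin substrate with enzyme in mix containing 0.4% BSA, 10 min at room temperature, then NADPH regeneration solution added and incubated 1 h at 37C. Detection reagent stopped reaction; luminescence read after 20 min as RLU.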

The target of a further assay is Papain (Carica papaya) (UniProt P00784). The assay is described as follows: Primary qHTS assay for inhibitors of the protease papain (AID 1645873).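 Also: papain turnover of Z-FR-AMC read as the AMC fluorescence gain over 10 min; series mostly up to about 50 µM; % is scaled to controls: 0 for no effect and ±100 for the full control effect.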
Papain (Carica papaya), sequence (P00784 whole entry, looked up): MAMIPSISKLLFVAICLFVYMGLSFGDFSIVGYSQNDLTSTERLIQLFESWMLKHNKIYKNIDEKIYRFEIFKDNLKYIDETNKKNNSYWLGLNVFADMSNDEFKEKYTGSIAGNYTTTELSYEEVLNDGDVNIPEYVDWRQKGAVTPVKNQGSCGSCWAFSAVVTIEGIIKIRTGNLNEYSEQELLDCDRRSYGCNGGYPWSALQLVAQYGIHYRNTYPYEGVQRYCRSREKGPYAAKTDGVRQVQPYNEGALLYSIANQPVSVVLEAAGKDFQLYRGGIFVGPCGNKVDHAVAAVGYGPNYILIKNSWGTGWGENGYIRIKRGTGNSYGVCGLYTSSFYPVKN

Several values for one entry are separate records, joined by “and”; a condition that tells them apart may be missing. Identical values can stand only once. Results filed as inconclusive are left out. Activity calls are given as the source filed them. Unless noted, calls follow the shape of the dose curve; as a rule, active = well fitted curve in the direction sought with a large enough effect; inconclusive = small, poorly fitted or top-dose-only effect, or another doubt; inactive = no such curve, though single readings can be large; an effect the other way counts as inactive or inconclusive. Where a SMILES comes first, the peptide text is derived from it. [ ]: non-standard residue; d: D form. ξ: configuration not given here. ξPhe(βξ-Me) = CC(c1ccccc1)C(N)C(=O)O; GABA = NCCCC(=O)O

Cytochrome P450 2C9 (Homo sapiens), sequence (P11712 whole entry, looked up): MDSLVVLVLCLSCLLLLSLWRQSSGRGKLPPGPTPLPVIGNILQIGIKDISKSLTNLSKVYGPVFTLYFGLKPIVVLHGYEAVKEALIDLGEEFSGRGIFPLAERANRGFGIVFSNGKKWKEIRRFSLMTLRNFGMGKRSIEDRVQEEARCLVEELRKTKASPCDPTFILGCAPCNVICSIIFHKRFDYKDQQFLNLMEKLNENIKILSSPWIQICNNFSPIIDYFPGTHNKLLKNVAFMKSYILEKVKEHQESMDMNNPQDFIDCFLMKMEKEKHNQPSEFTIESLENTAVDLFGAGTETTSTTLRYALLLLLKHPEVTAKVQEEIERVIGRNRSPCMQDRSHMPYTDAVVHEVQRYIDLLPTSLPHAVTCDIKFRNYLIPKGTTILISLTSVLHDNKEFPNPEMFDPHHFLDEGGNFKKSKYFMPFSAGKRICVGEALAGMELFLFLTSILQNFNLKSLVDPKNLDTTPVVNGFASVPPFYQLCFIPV
N-terminal Xaa-Pro-Lys N-methyltransferase 1 (Homo sapiens), sequence (Q9BV86 whole entry, looked up): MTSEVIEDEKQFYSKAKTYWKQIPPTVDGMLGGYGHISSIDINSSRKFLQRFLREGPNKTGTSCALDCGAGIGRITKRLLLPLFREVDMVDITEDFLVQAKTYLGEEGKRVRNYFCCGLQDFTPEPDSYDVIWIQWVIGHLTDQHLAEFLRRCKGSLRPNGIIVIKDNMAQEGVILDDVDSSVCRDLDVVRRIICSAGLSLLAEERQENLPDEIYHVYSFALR
Calcium and integrin-binding protein 1 (Homo sapiens), sequence (Q99828 whole entry, looked up): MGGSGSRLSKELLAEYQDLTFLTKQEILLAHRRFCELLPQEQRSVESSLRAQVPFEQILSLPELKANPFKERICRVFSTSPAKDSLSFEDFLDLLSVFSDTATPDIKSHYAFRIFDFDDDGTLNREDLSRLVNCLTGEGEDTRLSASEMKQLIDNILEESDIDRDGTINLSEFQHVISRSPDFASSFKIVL

Turning to `COC1C(CO)OC(n2cnc3c(=O)[nH]cnc32)C1O` (configuration not stated), the Potency result in assay [1] and in assay [2] was “inactive” in each case.
On to `Cc1cnc(Nc2ccc(F)cc2Cl)nc1-c1c[nH]c(C(=O)NC(CO)c2cccc(Cl)c2)c1` (configuration not stated), for which the Potency entry in assay [1] and in assay [3] was “inactive” each time. For the same molecule, the Potency in assay [2] was 8.33 µM (active).
Regarding `CC1(C)CCC[C@@]2(C)C1[C@H](OC(=O)/C=C/C=C/C(=O)O)C=C1COC(=O)[C@@]12O` (some centres not stated), the Potency entry in assay [1] and in assay [2] was “inactive” in each case.
In the case of `Cc1cc2c(c(=O)[nH]1)OC(C(O)CC(C)C)O2` (configuration not stated), the Potency entry in assay [1], in assay [3] and in assay [2] was “inactive” in each case.
Consider `CC1CCN(C(=O)CC#N)CC1N(C)c1ncnc2[nH]ccc12` (configuration not stated), for which the Potency result in assay [1] and in assay [2] was “inactive” each time. The Potency in assay [4] is 23.9 µM (active).
For `Nc1ncnc2c1nc(N)n2[C@@H]1O[C@H](CO)[C@@H](O)[C@H]1O`, the Potency entry in assay [1] and in assay [3] was “inactive” each time. Also, in assay [2], the Potency was 1.45 µM (active).
As to `COc1cc2c(cc1O)CC[C@H]1[C@@H]2CC[C@]2(C)[C@H](O)CC[C@@H]12`, the Potency result in assay [1] is “inactive”. Also, the Potency is 39.8 µM (active) in assay [3] and 1.45 µM (active) in assay [2].
`C#CCN(Cc1cc2c(=O)n(C)c(CN3CCN(C)CC3)nc2cc1Cl)c1ccc(C(=O)NCc2cccnc2)cc1`: the Potency result in assay [1] and in assay [2] was “inactive” each time. Further, in assay [4], the Potency was 12 µM (active).
With `Cc1cccc(Oc2cnc(=O)[nH]c2)c1`, the Potency entry in assay [1], in assay [4] and in assay [2] was “inactive” each time.
Turning to `CC1NC(=O)CCCNC(=O)C(Cc2c[nH]c3ccccc23)NC(=O)C(C)NC(=O)C(C(C)C)NC(=O)C(C(C)c2ccccc2)NC(=O)C(C(C)C)NC1=O` (stereo not drawn) (cyclo([GABA]AV[ξPhe(βξ-Me)]VAW); configuration not given here), the Potency result in assay [1] and in assay [2] was “inactive” throughout.
Regarding `CC[C@]1(O)CC2CN(CCc3c([nH]c4ccccc34)[C@@](C(=O)OC)(c3cc4c(cc3OC)N(C)[C@H]3[C@@](O)(C(=O)OC)[C@H](OC(C)=O)[C@]5(CC)C=CCN6CC[C@]43[C@@H]65)C2)C1` (some centres not stated), the Potency entry in assay [1] is “inactive”. Also, in the assay with Papain (Carica papaya), the outcome was inactive. In addition, in assay [2], the Potency was 57.8 nM (active) and 417 nM (active).
For the molecule `COc1cc(Br)c(S(=O)(=O)Nc2ccc(C(F)(F)F)c(O[C@@H]3CCN(C)C3)c2)cc1OC`, the Potency result in assay [1] and in assay [2] was “inactive” in each case. The Potency in assay [4] was 23.9 µM (active).
For `COc1ccc(-c2cnc3ccc(NCc4ccc(S(N)(=O)=O)cc4)nn23)cc1OC`, the Potency result in assay [1] was “inactive”. Besides, the Potency in assay [4] is 6.74 µM (active); in assay [2] it was 9.16 µM (active).
On to `NC(=O)[C@H](O[C@@H]1O[C@H](CO)[C@@H](O)[C@H](O)[C@H]1O)c1ccccc1`, for which the Potency entry in assay [1] and in assay [2] was “inactive” throughout.
Regarding `CC[C@H](CO)Nc1nc(NCc2ccc(-c3ccccn3)cc2)c2ncn(C(C)C)c2n1`, the Potency entry in assay [1] was “inactive”. The Potency in assay [4] is 0.19 µM (active); in assay [2] it was 0.459 µM (active).
With `Cc1cc(C(=O)Nc2cccc(C(=O)Nc3cccc(C(F)(F)F)c3)c2)on1`, the Potency result in assay [1] and in assay [2] was “inactive” each time. The Potency in assay [4] is 3.79 µM (active).
Regarding `OCC(CO[C@@H]1O[C@H](CO)[C@@H](O)[C@H](O)[C@H]1O)c1ccc2c(c1)OCO2` (some centres not stated), the Potency entry in assay [1] and in assay [2] was “inactive” in each case.
Consider `CCCCNc1ncc2c(-c3ccc(CN4CCN(C)CC4)cc3)cn(C3CCC(O)CC3)c2n1` (configuration not stated), for which the Potency result in assay [1] was “inactive”. The Potency was 15.1 µM (active) in assay [4]; 1.64 µM (active) and 2.95 µM (active) in assay [2].
In the case of `Cc1cc(O)cc(O[C@@H]2O[C@H](CO)[C@@H](O)[C@H](O)[C@H]2O)c1`, the Potency entry in assay [1] and in assay [2] was “inactive” in each case.
Take `C(#Cc1nc2ncccc2nc1OCCN1CCCC1)c1ccccc1`: in assay [1], the Potency entry is “inactive”. Further, the Potency in assay [2] was 2.58 µM (active).
The corresponding values for `CN=C(N)NCCCCC/C=C(/C)CC(C)C1OC(=O)C(C)C(O)/C=C/C(C)C(O)CC(O)C(C)C(O)CCC(C)C(O)CC2(O)OC(CC(OC(=O)CC(=O)O)CC(O)CC(O)C(C)C(O)/C(C)=C/CCC1C)CC(O)C2O` (configuration not stated) are “inactive” and 3.88 µM (active).
The corresponding values for `CC1(C)CC2C(O)c3cocc3CC(C)(O)C2C1` (configuration not stated) are “inactive” and “inactive”.
The corresponding values for `CC1(CCOC2OC(CO)C(O)C(O)C2O)CCC23OC2(C1)C(O)CC1C(C)(C(=O)O)CCCC13C` (configuration not stated) are “inactive” and “inactive”.
For `CC(C)=CCC/C(C)=C/CC/C(C)=C/COC1OC(COC2OCC(OC3OCC(O)C(O)C3O)C(O)C2O)C(O)C(OC2OC(C)C(OC3OC(C)C(OC4OCC(OC5OC(C)C(O)C(O)C5O)C(O)C4O)C(O)C3O)C(O)C2O)C1O` (configuration not stated), in assay [1], the activity change, negative = inhibition was 4.51% [at 12.4 µM] (inactive). For the same molecule, the outcome in assay [2] is “inactive [at 9.23 µM]”.
Consider `C/C=C/C=C/C(=O)N1CC[C@]23c4ccccc4N[C@H]4N(C)c5cccc6c5[C@@]42CCN([C@H]6C2OC2(C)C)[C@H]13` (some centres not stated), for which the Potency entry in assay [1] and in assay [2] was “inactive” throughout.
`COc1cc2ncnc(Nc3cccc(O)c3)c2cc1OC`: the Potency result in assay [1] is “inactive”. For the same molecule, the Potency in assay [2] was 2.9 µM (active).
`CC1=CC(=O)C2(OC3OC(C)C(O)C(OC(=O)/C=C/c4ccccc4)C3O)C=COC(OC3OC(CO)C(O)C(O)C3O)C12` (configuration not stated): the Potency entry in assay [1] and in assay [2] was “inactive” in each case.
